Results filed as inconclusive are left out. Activity calls are given as the source filed them. Unless noted, the call rests on the fitted dose curve; in most records, active means well fitted curve in the direction sought with a large enough effect in the repeat runs; inconclusive means weak or mixed curves; inactive means no such curve, though single readings can be large; an effect the other way counts as inactive or inconclusive.
Key:
[1] = molecular target: Estrogen receptor (Homo sapiens) (UniProt P03372); experiment: qHTS assay to identify small molecule antagonists of the estrogen receptor alpha (ER-alpha) signaling pathway using the BG1 cell line in the presence of 0.1 nM 17-beta-estradiol (AID 1259244); further: nearly all actives have a fitted effect of over 50% in size
Estrogen receptor (Homo sapiens), sequence (P03372 whole entry, looked up): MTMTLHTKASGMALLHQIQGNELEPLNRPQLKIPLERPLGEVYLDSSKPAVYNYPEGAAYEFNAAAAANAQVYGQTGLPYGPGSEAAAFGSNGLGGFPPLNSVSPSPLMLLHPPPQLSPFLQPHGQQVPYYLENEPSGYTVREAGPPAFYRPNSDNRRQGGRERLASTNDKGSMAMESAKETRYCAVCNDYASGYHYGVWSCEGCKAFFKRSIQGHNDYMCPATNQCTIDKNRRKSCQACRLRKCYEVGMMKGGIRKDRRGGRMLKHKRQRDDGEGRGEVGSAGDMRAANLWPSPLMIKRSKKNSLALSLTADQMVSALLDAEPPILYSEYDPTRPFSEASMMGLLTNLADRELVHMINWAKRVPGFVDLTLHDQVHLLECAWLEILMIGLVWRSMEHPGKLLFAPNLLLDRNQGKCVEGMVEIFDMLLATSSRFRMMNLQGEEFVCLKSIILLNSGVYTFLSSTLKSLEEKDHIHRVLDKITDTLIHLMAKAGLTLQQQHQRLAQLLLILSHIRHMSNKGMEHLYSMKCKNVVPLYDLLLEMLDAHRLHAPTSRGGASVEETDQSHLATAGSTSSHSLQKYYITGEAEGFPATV
Summary of the method: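 VM7Luc4E2; 4xERE-luciferase; 0.1 nM E2 final; 22 h co-incubation, 37C; ONE-Glo luminescence after 30 min at room temperature.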

[2] = qHTS assay to identify small molecule HDAC inhibitors (AID 1259364);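 further: wild-type HCT-116 cells with endogenous class I/II HDAC activity; top concentration of the series differs between compounds; nearly all actives have a fitted effect of over 45% in size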
Summary of the method: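 Relative class I and II HDAC activity is taken from the luminogenic signal in HCT-116 cells, with compound exposure 2 hr and reagent development 30 min at room temperature.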

[3] = qHTS assay to identify small molecule HDAC inhibitors - cell viability counter screen (AID 1259365); further: series mostly up to about 92 µM; nearly all actives have a fitted effect of over 50% in size
Summary of the method: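 After overnight seeding at 1,500 cells per well, wild-type HCT-116 cultures took up compounds in DMSO for 2hr at 37 C. Viable cell content came from luminescence with CellTiter-Glo.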

[4] = qHTS assay to identify small molecule agonists of the sonic hedgehog signaling (Shh) pathway - cell viability counter screen (AID 1259366); further: nearly all actives have a fitted effect of over 50% in size; further: potency means the concentration at half of the fitted maximal effect
Summary of the method: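 Same-well cytotoxicity read. Gli1-Luc reporter 3T3 cells; compounds 24hr, 37C/5% CO2; CellTiter-Fluor fluorescence.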

[5] = qHTS assay to identify small molecule antagonists of the sonic hedgehog signaling (Shh) pathway - cell viability counter screen (AID 1259367); further: nearly all actives have a fitted effect of over 55% in size; further: potency means the concentration at half of the fitted maximal effect
Summary of the method: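 Seed 3T3 Gli1-Luc cells at 2,000 per well; incubate 4 hr; add compound in DMSO, then conditioned medium; incubate at 37C with 5% CO2; add CellTiter-Fluor after 23 hr; read fluorescence 1 hr later.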

[6] = qHTS assay to identify small molecule agonists of the sonic hedgehog signaling (Shh) pathway (AID 1259368; calls by dose curve;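 further: NIH/3T3-derived 3T3Gli1-Luc cells carrying a stable Gli1-driven firefly luciferase reporter; series mostly up to about 92 µM; nearly all actives have a fitted effect of over 15% in size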)
Summary of the method: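 Mouse fibroblast (NIH/3T3) reporter cells with stably integrated Gli1-Luc were treated 24 hr with compound; firefly luciferase luminescence served as the read-out.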

[7] = qHTS assay to identify small molecule antagonists of the sonic hedgehog signaling (Shh) pathway (AID 1259369; calls by dose curve; further: nearly all actives have a fitted effect of over 45% in size; further: potency means the concentration at half of the fitted maximal effect)
Summary of the method: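 Conditioned medium drives Shh signalling in 3T3Gli1-Luc cells; compounds in DMSO co-applied, 24hr at 37 C, then luciferase luminescence.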

[8] = molecular target: Estrogen receptor beta (Homo sapiens) (UniProt Q92731); experiment: qHTS assay to identify small molecule agonists of the estrogen receptor beta (ER-beta) signaling pathway (AID 1259377; active means well fitted activation curve with a large enough effect in the signal ratio in the repeat runs, not every such curve was filed as active; the % refers to the signal ratio)
Estrogen receptor beta (Homo sapiens), sequence (Q92731 whole entry, looked up): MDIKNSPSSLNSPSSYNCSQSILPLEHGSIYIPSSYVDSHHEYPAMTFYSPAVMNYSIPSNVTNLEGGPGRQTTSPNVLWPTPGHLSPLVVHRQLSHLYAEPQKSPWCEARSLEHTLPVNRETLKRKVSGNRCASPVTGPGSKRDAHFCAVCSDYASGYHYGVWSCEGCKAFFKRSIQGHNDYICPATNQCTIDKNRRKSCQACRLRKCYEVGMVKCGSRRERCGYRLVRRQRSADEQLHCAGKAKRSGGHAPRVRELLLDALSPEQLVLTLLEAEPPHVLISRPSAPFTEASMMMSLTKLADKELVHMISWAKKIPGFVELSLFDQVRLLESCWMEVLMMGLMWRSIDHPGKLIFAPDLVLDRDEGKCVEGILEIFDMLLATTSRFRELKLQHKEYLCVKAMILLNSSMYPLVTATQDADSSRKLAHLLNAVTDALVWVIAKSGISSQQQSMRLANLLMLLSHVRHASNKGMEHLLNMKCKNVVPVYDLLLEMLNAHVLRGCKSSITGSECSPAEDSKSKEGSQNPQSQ
Summary of the method: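 Read-out: beta-lactamase FRET fluorescence. Cell line: ER-beta-UAS-bla HEK293T in 2% charcoal-stripped FBS. Exposure: 16 hr at 37C. Substrate step: 2 h at room temperature.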

[9] = molecular target: Estrogen receptor beta (Homo sapiens) (UniProt Q92731); experiment: qHTS assay to identify small molecule antagonists of the estrogen receptor beta (ER-beta) signaling pathway (AID 1259378; active means well fitted inhibition curve with a large enough effect in the signal ratio in the repeat runs, not every such curve was filed as active; the % refers to the signal ratio; further: potency means the concentration at half of the fitted maximal effect)
Summary of the method: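 ER-beta-UAS-bla HEK293T cells in 2% charcoal-stripped FBS medium treated with compound plus 1nM final 17-beta-estradiol for 16 hr at 37C. Beta-lactamase reporter read by FRET substrate fluorescence after 2 hours at room temperature.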

[10] = qHTS assay to identify small molecule agonists of the androgen receptor (AR) signaling pathway in the presence of an antagonist - cell viability counter screen (AID 1259379);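 further: MDA-kb2 human breast cancer cells carrying an MMTV luciferase reporter; series mostly up to about 92 µM; nearly all actives have a fitted effect of over 25% in size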
Summary of the method: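 A CellTiter-Fluor read-out measured viability of MDA-kb2 reporter cells (MMTV promoter with AR and GR response elements). Treatment: nilutamide 3.0uM final with compounds at 15 concentrations, 16 hr, 37C, 0% CO2.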

[11] = qHTS assay to identify small molecule agonists of the estrogen receptor beta (ER-beta) signaling pathway - cell viability counter screen (AID 1259380); further: nearly all actives have a fitted effect of over 30% in size
Summary of the method: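 Cells used were ER-beta-UAS-bla HEK293T in medium with 2% charcoal-stripped FBS. They were treated for 16 hr at 37C. Viability came from CellTiter-Glo luminescence.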

[12] = qHTS assay to identify small molecule antagonists of the estrogen receptor beta (ER-beta) signaling pathway - cell viability counter screen (AID 1259382); further: series mostly up to about 92 µM; nearly all actives have a fitted effect of over 55% in size
Summary of the method: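 Agonist-stimulated (1nM E2) ER-beta-UAS-bla HEK293T cells are incubated with library compounds for 16 hr at 37C. Cell viability is then assessed in the reporter-assay wells by adding CellTiter-Glo and reading luminescence after 30 min.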

[13] = molecular target: Estrogen receptor (Homo sapiens) (UniProt P03372); experiment: qHTS assay to identify small molecule agonists of the estrogen receptor alpha (ER-alpha) signaling pathway in the presence of an antagonist (AID 1259383; calls by dose curve; further: top concentration of the series differs between compounds; nearly all actives have a fitted effect of over 15% in size)
Summary of the method: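 Using VM7Luc4E2 cells seeded 24hr before treatment, antagonist ICI-182,780 (10.0nM final) was added, followed by compounds at 15 concentrations. Plates incubated 22hr; ONE-Glo luminescence quantified reporter activity.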

[14] = qHTS assay to identify small molecule agonists or antagonists of the thyroid stimulating hormone receptor (TSHR) signaling pathway - wild type cell line counter screen (AID 1259384; calls by dose curve)
Summary of the method: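 Wild-type Hek293 cells, 800/well, 18 h at 37C, then compound with Ro20-1724 for 30 min RT. cAMP by HTRF (cAMP-d2/anti-cAMP cryptate), 1 h RT, fluorescence read. 15 concentrations, triplicates.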

[15] = molecular target: Thyrotropin receptor (Homo sapiens) (UniProt P16473); experiment: qHTS assay to identify small molecule antagonists of the thyroid stimulating hormone receptor (TSHR) signaling pathway (AID 1259385; calls by dose curve; further: nearly all actives have a fitted effect of over 20% in size)
Thyrotropin receptor (Homo sapiens), sequence (P16473 whole entry, looked up): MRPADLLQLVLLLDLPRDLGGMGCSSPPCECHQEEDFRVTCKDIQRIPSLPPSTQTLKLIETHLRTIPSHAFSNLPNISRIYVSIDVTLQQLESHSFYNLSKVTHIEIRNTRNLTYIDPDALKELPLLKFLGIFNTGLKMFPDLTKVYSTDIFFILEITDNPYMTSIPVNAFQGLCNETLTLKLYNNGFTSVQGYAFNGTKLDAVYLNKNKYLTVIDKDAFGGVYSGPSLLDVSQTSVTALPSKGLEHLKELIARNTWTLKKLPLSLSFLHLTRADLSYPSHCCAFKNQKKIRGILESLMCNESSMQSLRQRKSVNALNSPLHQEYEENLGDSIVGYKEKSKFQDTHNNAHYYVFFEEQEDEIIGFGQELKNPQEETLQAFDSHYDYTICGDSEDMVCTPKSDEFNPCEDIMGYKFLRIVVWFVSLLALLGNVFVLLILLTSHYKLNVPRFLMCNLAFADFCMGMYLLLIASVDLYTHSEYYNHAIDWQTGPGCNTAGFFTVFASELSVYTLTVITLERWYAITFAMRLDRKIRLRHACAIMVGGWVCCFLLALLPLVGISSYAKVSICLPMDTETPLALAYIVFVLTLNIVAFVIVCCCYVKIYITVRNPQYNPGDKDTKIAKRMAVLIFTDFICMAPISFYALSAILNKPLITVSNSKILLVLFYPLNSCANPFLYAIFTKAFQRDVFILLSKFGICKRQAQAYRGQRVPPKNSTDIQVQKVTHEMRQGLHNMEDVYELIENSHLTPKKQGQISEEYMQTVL
Summary of the method: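 TSHR-HEK293 cells (800/well) plated 18 h, then compounds with Ro20-1724 and TSH at 1.5 ng/mL final, 30 min at room temperature. cAMP quantified by HTRF (cAMP-d2/anti-cAMP-cryptate, 1 h); 15 concentrations in triplicate.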

[16] = qHTS assay to identify small molecule agonists of the estrogen receptor alpha (ER-alpha) signaling pathway in the presence of an antagonist - cell viability counter screen (AID 1259386);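 further: series mostly up to about 92 µM; cells exposed to compounds for 22 h at 37 °C before the viability read; nearly all actives have a fitted effect of over 30% in size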
Summary of the method: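 ICI-182,780 at 10.0nM final accompanies the compound titration (15 concentrations, 22hr, 37C) on VM7Luc4E2 cells. The CellTiter-Fluor fluorescence readout runs in the same wells as the luciferase assay.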

[17] = molecular target: Progesterone receptor (Homo sapiens) (UniProt P06401); experiment: qHTS assay to identify small molecule antagonists of the progesterone receptor (PR) signaling pathway (AID 1346795; active means well fitted inhibition curve with a large enough effect in the signal ratio in the repeat runs, not every such curve was filed as active; the % refers to the signal ratio)
Progesterone receptor (Homo sapiens), sequence (P06401 whole entry, looked up): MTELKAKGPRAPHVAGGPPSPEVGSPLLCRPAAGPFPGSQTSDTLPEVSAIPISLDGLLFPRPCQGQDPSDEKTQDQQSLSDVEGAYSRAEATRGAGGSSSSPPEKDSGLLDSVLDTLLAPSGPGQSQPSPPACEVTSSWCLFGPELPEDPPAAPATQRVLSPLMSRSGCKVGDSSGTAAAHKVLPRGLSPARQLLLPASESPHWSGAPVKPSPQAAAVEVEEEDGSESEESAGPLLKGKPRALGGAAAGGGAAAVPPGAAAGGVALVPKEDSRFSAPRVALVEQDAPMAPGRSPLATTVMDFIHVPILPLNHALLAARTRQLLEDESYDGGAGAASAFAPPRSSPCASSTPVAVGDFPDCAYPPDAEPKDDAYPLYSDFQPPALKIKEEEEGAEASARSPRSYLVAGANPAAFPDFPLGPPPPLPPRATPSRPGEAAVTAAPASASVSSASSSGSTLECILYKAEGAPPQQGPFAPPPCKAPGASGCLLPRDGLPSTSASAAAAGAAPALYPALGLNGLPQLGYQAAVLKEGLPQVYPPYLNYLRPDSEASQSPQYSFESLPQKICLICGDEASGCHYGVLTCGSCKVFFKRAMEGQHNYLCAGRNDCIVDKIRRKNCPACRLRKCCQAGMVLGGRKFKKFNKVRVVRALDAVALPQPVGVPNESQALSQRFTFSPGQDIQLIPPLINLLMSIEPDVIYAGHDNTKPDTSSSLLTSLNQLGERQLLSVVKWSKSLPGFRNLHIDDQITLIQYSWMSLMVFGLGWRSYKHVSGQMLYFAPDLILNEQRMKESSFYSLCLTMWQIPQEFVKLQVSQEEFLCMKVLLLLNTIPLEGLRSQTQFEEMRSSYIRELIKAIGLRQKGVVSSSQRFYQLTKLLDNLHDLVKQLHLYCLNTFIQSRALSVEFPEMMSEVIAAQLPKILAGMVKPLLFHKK
Summary of the method: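 In HEK293T cells bearing the PR-UAS-bla reporter, compound effects on promegestone-driven (1 nM) beta-lactamase expression are assessed after 16 hr using a fluorescent FRET substrate incubated 2 hr at room temperature.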

[18] = molecular target: Progesterone receptor (Homo sapiens) (UniProt P06401); experiment: qHTS assay to identify small molecule agonists of the progesterone receptor (PR) signaling pathway (AID 1346784; calls by dose curve; further: nearly all actives have a fitted effect of over 30% in size)
Summary of the method: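 Compounds were tested for PR agonism in HEK 293T cells bearing a beta-lactamase gene under UAS control. Treatment lasted 16 hr at 37C; signal came from fluorescence of a FRET substrate.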

[19] = qHTS assay to identify small molecule phospholipidosis (PLD) inducers (AID 1259344; active means well fitted curve in the direction sought with a large enough effect; an effect the other way counts as inactive or inconclusive)
Summary of the method: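 Quantitative HTS in HepG2: compound plus LipidTOX Red dye for 24 h, paraformaldehyde fixation with Hoechst 33342, widefield high-content imaging; amiodarone as positive and DMSO as negative control.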

[20] = molecular target: Androgen receptor (Homo sapiens) (UniProt P10275); experiment: qHTS assay to identify small molecule agonists of the androgen receptor (AR) signaling pathway in the presence of an antagonist (AID 1259381; calls by dose curve; further: nearly all actives have a fitted effect of over 15% in size)
Androgen receptor (Homo sapiens), sequence (P10275 whole entry, looked up): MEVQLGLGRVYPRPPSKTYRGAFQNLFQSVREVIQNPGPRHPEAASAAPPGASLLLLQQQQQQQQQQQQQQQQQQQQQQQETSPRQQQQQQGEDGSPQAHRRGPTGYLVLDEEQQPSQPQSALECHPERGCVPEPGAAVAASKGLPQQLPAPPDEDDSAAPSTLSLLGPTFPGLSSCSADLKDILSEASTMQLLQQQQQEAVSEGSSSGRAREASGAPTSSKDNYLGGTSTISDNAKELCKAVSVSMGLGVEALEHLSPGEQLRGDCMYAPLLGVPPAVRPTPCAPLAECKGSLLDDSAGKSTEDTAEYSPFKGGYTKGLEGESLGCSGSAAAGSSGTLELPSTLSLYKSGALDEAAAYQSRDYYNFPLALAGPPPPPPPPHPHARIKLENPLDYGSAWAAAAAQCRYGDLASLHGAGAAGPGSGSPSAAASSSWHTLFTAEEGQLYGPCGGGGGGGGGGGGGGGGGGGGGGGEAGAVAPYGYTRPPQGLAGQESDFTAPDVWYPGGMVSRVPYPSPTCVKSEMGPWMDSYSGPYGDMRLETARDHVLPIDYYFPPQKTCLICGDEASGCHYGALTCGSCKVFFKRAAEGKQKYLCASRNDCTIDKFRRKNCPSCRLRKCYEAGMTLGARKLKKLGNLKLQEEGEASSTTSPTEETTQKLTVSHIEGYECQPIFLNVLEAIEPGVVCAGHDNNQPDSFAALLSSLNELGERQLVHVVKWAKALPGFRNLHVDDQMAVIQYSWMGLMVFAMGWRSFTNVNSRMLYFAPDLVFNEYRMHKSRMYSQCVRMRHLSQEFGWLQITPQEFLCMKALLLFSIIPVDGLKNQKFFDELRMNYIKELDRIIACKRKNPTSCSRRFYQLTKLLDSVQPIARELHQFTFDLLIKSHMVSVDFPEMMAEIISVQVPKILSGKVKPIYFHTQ
Summary of the method: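 Using human MDA-kb2 cells with an MMTV promoter–luciferase construct (AR and GR response elements), agonist activity is scored under 3.0uM nilutamide (final) co-treatment; 16hr incubation, 37C, luminescence readout via ONE-Glo.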

Measured: Potency

C=CCCCCCC
inactive: [1] | [2] | [3] | [4] | [5] | [6] | [8] | [9] | [10] | [11] | [12] | [13] | [14] | [15] | [16] | [17]
active: [7] 58.9 µM

Cc1cccc(C(C)(C)C)c1O
inactive: [1] | [2] | [3] | [4] | [5] | [6] | [7] | [8] | [9] | [10] | [12] | [13] | [16] | [18]

CN(C)CCCNCCCN
inactive: [1] | [2] | [3] | [5] | [6] | [8] | [9] | [10] | [12] | [13] | [14] | [15] | [16]
active: [4] 27.2 µM

COCCO
inactive: [1] | [2] | [3] | [4] | [5] | [6] | [7] | [10] | [11] | [12] | [13] | [16] | [18]

O=C(O)Cn1c(C(=O)Nc2nc(-c3ccccc3Cl)cs2)cc2ccccc21
inactive: [1] | [19] | [5] | [7] | [10] | [12] | [13] | [14] | [15] | [16]

CC(C)NCC(O)COc1ccc(CC(N)=O)cc1 (centres undefined)
inactive: [1] | [2] | [3] | [4] | [5] | [6] | [7] | [10] | [11] | [12] | [13] | [14] | [15] | [18] | [17]

C1CCC2OC2C1 (centres undefined)
inactive: [1] | [2] | [3] | [4] | [5] | [6] | [7] | [9] | [10] | [11] | [20] | [12] | [13] | [14] | [16] | [18]

C1=Cc2ccccc2C1
inactive: [1] | [2] | [3] | [4] | [5] | [6] | [7] | [10] | [12] | [13] | [16] | [18] | [17]

CCCCCCCCN(C)C
inactive: [1] | [2] | [3] | [4] | [5] | [6] | [7] | [10] | [11] | [12] | [13] | [15] | [16] | [18] | [17]

SC1CCCC1
inactive: [1] | [2] | [3] | [4] | [5] | [6] | [7] | [8] | [9] | [10] | [11] | [12] | [13] | [14] | [15] | [16] | [18] | [17]

CC(C)(C)c1cc(CCC(=O)OCC(COC(=O)CCc2cc(C(C)(C)C)c(O)c(C(C)(C)C)c2)(COC(=O)CCc2cc(C(C)(C)C)c(O)c(C(C)(C)C)c2)COC(=O)CCc2cc(C(C)(C)C)c(O)c(C(C)(C)C)c2)cc(C(C)(C)C)c1O
inactive: [1] | [2] | [3] | [4] | [5] | [6] | [7] | [9] | [10] | [11] | [12] | [13] | [14] | [15] | [16] | [18] | [17]

CCCOc1ccc2nc(NC(=O)OC)[nH]c2c1
inactive: [1] | [19] | [4] | [5] | [7] | [10] | [11] | [20] | [12] | [13] | [14] | [16] | [18]

COCCOCCOCCOCCOC
inactive: [1] | [2] | [3] | [4] | [5] | [6] | [7] | [8] | [9] | [10] | [20] | [13] | [14] | [15] | [16] | [18]

N#Cc1cc2ccccc2c2ccccc12
inactive: [1] | [2] | [3] | [4] | [5] | [6] | [7] | [10] | [12] | [13] | [14] | [15] | [16] | [18]

CC(CN)CCCN (centres undefined)
inactive: [1] | [2] | [3] | [4] | [5] | [6] | [8] | [9] | [10] | [12] | [13] | [14] | [15] | [16]

C=CC(=O)OCC(C)OCC(C)OCC(C)OC(=O)C=C (centres undefined)
active: [4] 24.3 µM | [5] 48.6 µM | [7] 9.69 µM | [9] 61.1 µM
inactive: [1] | [2] | [3] | [6] | [8] | [12] | [13] | [18]

COC(=O)C(C)=O
inactive: [1] | [2] | [3] | [4] | [5] | [6] | [7] | [8] | [9] | [10] | [11] | [12] | [13] | [14] | [15] | [16]

O=[N+]([O-])c1cccc(Cl)c1Cl
inactive: [1] | [2] | [3] | [4] | [5] | [6] | [7] | [8] | [9] | [10] | [11] | [12] | [13] | [15] | [16] | [18] | [17]
